Source: PubChem BioAssay (EPA / NIEHS)
“And” between values parts separate entries of the source, which are not always exact repeats. Equal entries are not always repeated. Results filed as inconclusive are left out. The source made the active and inactive calls. Rule for the calls, unless noted: active = hit-call score of the fitted dose curve at least 0.9, where 1 is the maximum; inconclusive = response in the unintended direction; inactive = score below 0.9. *1 amine or outer side, *2 acyl side, *3 side chain or, on linkers, in order; H or OH if unused. Where a SMILES comes first, the peptide text is derived from it. Bridges are numbered along the chain shown (N, C = ends). Roman numbers before positions name the chains, in order. [ ]: non-standard residue; d: D form. Actinocin(9to1) = Cc1c2oc3c(C)ccc(C(=O)[*:1])c3nc-2c(C(=O)[*:2])c(N)c1=O; NMeV = CN[C@H](C(=O)O)C(C)C; Sar = CNCC(=O)O

Key:
[1] = target: Cellular tumor antigen p53 (Homo sapiens) (UniProt P04637); assay: TOX21_p53_BLA_p2_ratio: Tox21 HCT-116 p53 Agonism Beta-lactamase Assay, Ratio, Phase 2 (AID 2283592)
Summary of the method: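 Cleaved-to-uncleaved substrate ratio (460 vs 530 nm) measured in HCT116 cells with an inducible beta-lactamase reporter linked to p53 activity. Compounds incubated 16 h at 37C before 2 h room-temperature CCF4-AM loading.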

[2] = TOX21_p53_BLA_p3_viability: Viability Assessment in the Tox21 HCT-116 p53 Agonism Beta-lactamase Assay, Phase 3 (AID 2283593);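 note: cells exposed to compound for 16 h before reading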
Summary of the method: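 HCT-116 cells (4000/well) rested 5 h at 37C, then got DMSO compounds by pin tool (217-fold dilution) for 16 h at 37C, 5% CO2. After the bla read, CellTiter-Glo was added and luminescence read at 30 min, room temperature.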

[3] = target: Cellular tumor antigen p53 (Homo sapiens) (UniProt P04637); assay: TOX21_p53_BLA_p3_ratio: Tox21 HCT-116 p53 Agonism Beta-lactamase Assay, Ratio, Phase 3 (AID 2283596)
Summary of the method: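 Cells were seeded at 4000/well, rested 5 h at 37C, then dosed with DMSO compound solutions (217-fold dilution) for 16 h. CCF4-AM substrate was loaded for 2 h at room temperature, and the 460/530 nm emission ratio was fitted for gain of signal versus DMSO.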

[4] = TOX21_p53_BLA_p4_viability: Viability Assessment in the Tox21 HCT-116 p53 Agonism Beta-lactamase Assay, Phase 4 (AID 2283597);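 note: hits lower the luminescence signal meaning cytotoxicity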
Summary of the method: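 Viability is taken as cellular ATP: after 16 h compound exposure of HCT116 cells and a 2 h room-temperature CCF4-AM substrate step, CellTiter-Glo reagent is added and luminescence is measured 30 min later.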

[5] = TOX21_p53_BLA_p5_viability: Viability Assessment in the Tox21 HCT-116 p53 Agonism Beta-lactamase Assay, Phase 5 (AID 2283600)
Summary of the method: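 Viability is taken from cellular ATP content, measured by luciferase luminescence in the same wells after the beta-lactamase ratio read. Cells are seeded at 4000 per well and exposed to DMSO-dissolved compounds, diluted 217-fold, for 16 h.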

[6] = target: Cellular tumor antigen p53 (Homo sapiens) (UniProt P04637); assay: TOX21_p53_BLA_p4_ratio: Tox21 HCT-116 p53 Agonism Beta-lactamase Assay, Ratio, Phase 4 (AID 2283601)
Summary of the method: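 HCT116 cells carrying an inducible beta-lactamase reporter were plated at 4000 cells/well, rested 5 h, then exposed to compounds in DMSO (217-fold dilution) for 16 h at 37C. CCF4-AM substrate was loaded 2 h at room temperature; 460/530 nm emission ratio scored gain-of-signal versus DMSO.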

[7] = target: Cellular tumor antigen p53 (Homo sapiens) (UniProt P04637); assay: TOX21_p53_BLA_p5_ratio: Tox21 HCT-116 p53 Agonism Beta-lactamase Assay, Ratio, Phase 5 (AID 2283599)
Summary of the method: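 HCT-116 cells carrying a p53-inducible beta-lactamase reporter were seeded at 4000 cells/well and dosed after 5 h with compound in DMSO (217-fold dilution). After 16 h at 37C, CCF4-AM substrate was added for 2 h, and the 460/530 nm emission ratio was scored as gain-of-signal versus DMSO.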

[8] = test system: Brachyury (BRA) Protein Expression, Deisenroth Lab, TBXT (gene 6862); assay: CCTE_Deisenroth_DEVTOX-GLR_legacy_Bra: (Legacy) CCTE's DevTox GLR-Endo Assay Evaluation of Brachyury (BRA) Protein Expression, Deisenroth Lab (AID 2284329; active = hit-call score of the fitted dose curve at least 0.9, where 1 is the maximum; inactive = score below 0.9)
Summary of the method: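 High-content imaging of fixed RUES2-GLR cells after a 48-hour differentiation with two compound exposures yields percent cells whose Bra signal exceeds pluripotent control median by 5x BMAD; values are baseline-corrected to DMSO.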

[9] = CCTE_Deisenroth_DEVTOX-GLR_legacy_CellCount: (Legacy) Viability Assessment in CCTE's DevTox GLR-Endo Assay, Deisenroth Lab (AID 2284331; active = hit-call score of the fitted dose curve at least 0.9, where 1 is the maximum; inactive = score below 0.9); conditions: actives raise or lower the signal
Summary of the method: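 RUES2-GLR human pluripotent cells were seeded 24 h, then differentiated 48 h with two compound doses at 24 h intervals (10-point, 1 nM - 200 uM). Fixed nuclei were imaged and counted; bidirectional fitting versus 0.2% DMSO.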

[10] = test system: SRY-box transcription factor 2 (SOX2) Protein Expression, Deisenroth Lab, SOX2 (gene 6657); assay: CCTE_Deisenroth_DEVTOX-GLR_legacy_Sox2: (Legacy) CCTE's DevTox GLR-Endo Assay Evaluation of SRY-box transcription factor 2 (SOX2) Protein Expression, Deisenroth Lab (AID 2284346; active = hit-call score of the fitted dose curve at least 0.9, where 1 is the maximum; inactive = score below 0.9)
Summary of the method: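 Two exposures, 24 h apart, during 48 h defined-media differentiation of seeded RUES2-GLR cells; nuclei-stained cells imaged. Sox2 positivity called at 5x BMAD above endoderm control median, DMSO median subtracted.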

[11] = test system: SRY-box transcription factor 2 (SOX2) Protein Expression, Deisenroth Lab, SOX2 (gene 6657); assay: CCTE_Deisenroth_DEVTOX-GLR_Endo_SOX2: CCTE's DevTox GLR-Endo Assay Evaluation of SRY-box transcription factor 2 (SOX2) Protein Expression, Deisenroth Lab (AID 2284412)
Summary of the method: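 Endpoint is percent SOX2-positive cells (SOX2+ count/total cells) minus 0.2% DMSO control, from high-content imaging of fixed, nuclear-stained RUES2-GLR cells. Dosing twice at 24 h intervals over 48 h differentiation, 1 nM–200 uM in 10 points.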

[12] = test system: Brachyury (BRA) Protein Expression, TBXT (gene 6862); assay: CCTE_Deisenroth_DEVTOX-GLR_Endo_BRA: CCTE's DevTox GLR-Endo Assay Evaluation of Brachyury (BRA) Protein Expression, Deisenroth Lab (AID 2284417; active = hit-call score of the fitted dose curve at least 0.9, where 1 is the maximum; inactive = score below 0.9)
Summary of the method: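 Endpoint is the fraction of BRA reporter-positive cells over total nuclei, corrected by subtracting the 0.2% DMSO value. Chemicals (1 nM - 200 uM, 10 points) were dosed twice during 48 h differentiation of RUES2-GLR cells, read by imaging.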

[13] = CCTE_Deisenroth_DEVTOX-GLR_Endo_CellCount: Viability Assessment in CCTE's DevTox GLR-Endo Assay, Deisenroth Lab (AID 2284420; active = hit-call score of the fitted dose curve at least 0.9, where 1 is the maximum; inactive = score below 0.9)
Summary of the method: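 Viability in differentiating RUES2-GLR cultures is scored by fluorescent nuclear counts after 48 h and two 24-hourly chemical treatments, as percent change from the 0.2% DMSO control.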

[14] = CCTE_Harrill_HTTr_Viability_MCF7: CCTE's 6-hour Cell Viability Assessment for the High-Throughput Transcriptomics (HTTr) Platform, in MCF-7 cells cultured in DMEM + 10% fetal bovine serum, Harrill Lab (AID 2284010; active = hit-call score of the fitted dose curve at least 0.9, where 1 is the maximum; inactive = score below 0.9)
Summary of the method: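 Eight-point concentration series, six-hour exposure. Propidium iodide exclusion imaged to assess membrane integrity as a cytotoxicity readout; bidirectional fitting was done with DMSO as negative control and activity baseline.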

[15] = CCTE_Harrill_HTTr_Apoptosis_MCF7: CCTE's 6-hour Apoptosis Assessment for the High-Throughput Transcriptomics (HTTr) Platform, in MCF-7 cells cultured in DMEM + 10% fetal bovine serum, Harrill Lab (AID 2284011; active = hit-call score of the fitted dose curve at least 0.9, where 1 is the maximum; inactive = score below 0.9)
Summary of the method: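 Cells are dosed with test chemicals at eight concentrations and imaged 6 hours later for caspase-3/7 activity using a green fluorogenic detection reagent. Activity is fitted in both directions against DMSO controls.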

[16] = CCTE_Harrill_HTTr_CellCount_MCF7: CCTE's Cell Proliferation Assessment for the High-Throughput Transcriptomics (HTTr) Platform, Harrill Lab (AID 2284012);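 note: count of Hoechst-stained nuclei per well by high-content imaging in MCF-7 cells; cells exposed to compound for six hours; intended direction is loss of nuclei count meaning fewer cells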
Summary of the method: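 For this full-screen endpoint, MCF-7 cultures received eight compound dilutions for six hours. Well nuclei counts from Hoechst imaging were analyzed relative to DMSO.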

Measured: AC50

Cellular tumor antigen p53 (Homo sapiens), sequence (P04637 whole entry, looked up): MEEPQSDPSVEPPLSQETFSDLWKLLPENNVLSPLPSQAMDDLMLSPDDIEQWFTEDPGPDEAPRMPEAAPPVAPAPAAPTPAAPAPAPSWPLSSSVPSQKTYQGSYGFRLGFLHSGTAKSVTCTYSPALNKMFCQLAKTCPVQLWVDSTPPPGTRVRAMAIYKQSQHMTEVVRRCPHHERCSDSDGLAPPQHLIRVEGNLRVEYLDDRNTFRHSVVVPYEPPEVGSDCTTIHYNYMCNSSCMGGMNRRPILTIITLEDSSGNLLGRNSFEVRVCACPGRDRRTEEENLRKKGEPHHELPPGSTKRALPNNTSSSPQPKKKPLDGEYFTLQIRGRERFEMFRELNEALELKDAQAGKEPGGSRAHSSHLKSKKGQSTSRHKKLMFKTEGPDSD

O=C(O)c1c2ccccc2cc2ccccc12
inactive: [1] | [2] | [3] | [4] | [5] | [6]

Cc1c(C(=O)NCCO)[n+](=O)c2ccccc2n1[O-]
inactive: [1] | [2] | [3] | [4] | [7] | [6]

C[C@@H]1C[C@H]2[C@@H]3C[C@H](F)C4=CC(=O)C=C[C@]4(C)[C@@]3(Cl)[C@@H](O)C[C@]2(C)[C@H]1C(=O)COC(=O)C(C)(C)C
inactive: [1] | [2] | [3] | [4] | [7] | [6]

NC(Cc1ccc(F)cc1)C(=O)O (stereo unspecified)
inactive: [1] | [2] | [3] | [4] | [7] | [6]

COc1ccc(C=CC(=O)OCCC(C)C)cc1
inactive: [1] | [2] | [3] | [4] | [5]

CCN(CC)C(=O)Nc1ccc(OCC(O)CNC(C)(C)C)c(C(C)=O)c1 (stereo unspecified)
inactive: [1] | [2] | [3] | [4] | [5]

Cc1cc(C2CCCCC2)n(O)c(=O)c1
inactive: [1] | [2] | [3] | [4] | [7] | [6]

Nc1ccn(C2CO[C@H](CO)O2)c(=O)n1 (stereo partly specified)
inactive: [2] | [4]
active: [1] 0.0586 nM | [3] 0.0596 nM | [7] 0.329 nM | [6] 0.0816 nM

CN1[C@@H]2CC[C@H]1CC(OC(c1ccccc1)c1ccccc1)C2 (stereo partly specified)
inactive: [1] | [2] | [3] | [4] | [5] | [6]

CC(C)NCC(O)c1ccc2ccccc2c1 (stereo unspecified)
inactive: [1] | [2] | [3] | [4] | [7] | [6]

COC(=O)CCc1ccc(OCC(O)CNC(C)C)cc1 (stereo unspecified)
inactive: [1] | [2] | [3] | [4] | [5]

C=C[C@]1(C)C[C@@H](OC(=O)CO)[C@]2(C)[C@H](C)CC[C@]3(CCC(=O)[C@H]32)[C@@H](C)[C@@H]1O
inactive: [1] | [2] | [3] | [4] | [5] | [6]

O=NN(CCCl)C(=O)NC1CCCCC1
inactive: [1] | [2] | [3] | [4] | [5]

CS(=O)(=O)Nc1cc2occ(NC=O)c(=O)c2cc1Oc1ccccc1
inactive: [1] | [2] | [3] | [4] | [5]

Nc1ccccc1O
inactive: [2]
active: [1] 41000 nM | [3] 39200 nM | [4] 75400 nM | [7] 32100 nM | [6] 35200 nM

Cc1c2oc3c(C)ccc(C(=O)N[C@@H]4C(=O)N[C@H](C(C)C)C(=O)N5CCC[C@H]5C(=O)N(C)CC(=O)N(C)[C@@H](C(C)C)C(=O)O[C@@H]4C)c3nc-2c(C(=O)N[C@@H]2C(=O)N[C@H](C(C)C)C(=O)N3CCC[C@H]3C(=O)N(C)CC(=O)N(C)[C@@H](C(C)C)C(=O)O[C@@H]2C)c(N)c1=O (I: T[dV]P[Sar][NMeV] / II: T[dV]P[Sar][NMeV]; ester I:1-I:C, II:1-II:C; linker I:N-II:N via Actinocin(9to1))
inactive: [4]
active: [1] 0.163 nM and 3.91 nM | [2] 40600 nM | [3] 0.165 nM and 4.24 nM | [7] 0.0328 nM and 7.71 nM | [6] 0.262 nM and 3.61 nM | [8] 1.54 nM | [9] 0.297 nM | [10] 2.31 nM | [11] 1.62 nM | [12] 1.08 nM | [13] 0.0148 nM

CCOC(=O)c1ccccc1O
inactive: [1] | [2] | [3] | [7] | [5]

COC(=O)c1ccccc1Cl
inactive: [1] | [2] | [3] | [7] | [5]

C[C@]12CCC(=O)C=C1CC[C@@H]1[C@@H]2[C@@H](O)C[C@@]2(C)[C@H]1CC[C@]2(O)C(=O)COP(=O)(O)O
inactive: [1] | [2] | [3] | [7] | [5] | [6]

CC(=O)CC(=O)Nc1ccc2[nH]c(=O)[nH]c2c1
inactive: [1] | [2] | [3] | [7]

N#Cc1c(F)cccc1F
inactive: [1] | [2] | [3] | [7] | [5] | [6]

c1ccc2sc(SSc3nc4ccccc4s3)nc2c1
inactive: [1] | [2] | [3] | [7] | [5] | [6]

CC(S)C(C)S (stereo unspecified)
inactive: [1] | [2] | [3] | [7] | [5] | [6]

c1ccc([C@H]2CN3CCSC3=N2)cc1
inactive: [1] | [2] | [3] | [4] | [5] | [6] | [14] | [15] | [16]

CCN(CC)CCNC(=O)c1ccc(NC(C)=O)cc1
inactive: [1] | [2] | [3] | [7] | [5] | [6]

Cc1cc(O)c2c(c1)C(=O)c1cccc(O)c1C2=O
inactive: [1] | [2] | [3] | [7] | [5] | [6]

O=C(O)Cc1nn(Cc2ccc(Br)cc2F)c(=O)c2ccccc12
inactive: [1] | [2] | [3] | [7] | [5] | [6]

CCSC(=O)N(CC)CC
inactive: [1] | [2] | [3] | [7]
